# Source: the supplement of paper PMC8728848
# Many of the other results were omitted from the sample, so the strongest signals are more common in it than they were.
# Legend:
# Experiment in all cases: glycan array binding signal (z-score within array); higher = stronger binding
# [1] = test system: Gal(b1-3)[Fuc(a1-4)]GlcNAc(b1-2)Man(a1-3)[Gal(b1-3)[Fuc(a1-4)]GlcNAc(b1-2)Man(a1-6)]Man(b1-4)GlcNAc(b1-4)GlcNAc; conditions: glycan notation: IUPAC condensed, linker removed
# Summary of the method: (§1)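 Glycan array binding is given as a within-array Z-score, which can be read as non-binding when negative. The arrays, 3228 of them, came from the Consortium for Functional Glycomics database and were retained only where the protein sequence was available. Z-scores were averaged across arrays of the same protein sequence at different concentrations or buffers and across linkers.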
# [2] = test system: Gal(b1-3)[GlcNAc(b1-6)]GalNAc; conditions: glycan notation: IUPAC condensed, linker removed
# Summary of the method: as §1
# [3] = test system: Gal(b1-3)[Neu5Ac(a2-6)]GlcNAc(b1-4)Gal(b1-4)Glc; conditions: glycan notation: IUPAC condensed, linker removed
# Summary of the method: as §1
# [4] = test system: Gal(b1-3)GlcNAc(b1-3)Gal(b1-4)Glc; conditions: glycan notation: IUPAC condensed, linker removed
# Summary of the method: as §1
# [5] = test system: Gal(b1-3)[Neu5Ac(a2-6)]GlcNAc(b1-6)Gal(b1-4)Glc; conditions: glycan notation: IUPAC condensed, linker removed
# Summary of the method: as §1
# [6] = test system: Gal(b1-3)[Fuc(a1-4)]GlcNAc(b1-2)Man(a1-3)[Gal(b1-3)[Fuc(a1-4)]GlcNAc(b1-2)Man(a1-6)]Man(b1-4)GlcNAc(b1-4)[Fuc(a1-6)]GlcNAc; conditions: glycan notation: IUPAC condensed, linker removed
# Summary of the method: as §1
# [7] = test system: Gal(b1-4)GlcNAc(b1-2)Man(a1-3)[Gal(b1-4)GlcNAc(b1-2)Man(a1-6)][Gal(b1-4)GlcNAc(b1-4)]Man(b1-4)GlcNAc(b1-4)[Fuc(a1-6)]GlcNAc; conditions: glycan notation: IUPAC condensed, linker removed
# Summary of the method: as §1
# [8] = test system: Gal(b1-3)[Fuc(a1-4)]GlcNAc(b1-3)Gal(b1-3)[Fuc(a1-4)]GlcNAc; conditions: glycan notation: IUPAC condensed, linker removed
# Summary of the method: as §1
# [9] = test system: Gal(b1-3)[Fuc(a1-4)]GlcNAc(b1-3)Gal(b1-4)GlcNAc; conditions: glycan notation: IUPAC condensed, linker removed
# Summary of the method: as §1
# Gal(b1-4)Glc6S = conditions: glycan notation: IUPAC condensed, linker removed
# Summary of the method: as §1
# [10] = test system: Gal(b1-3)[Fuc(a1-4)]GlcNAc; conditions: glycan notation: IUPAC condensed, linker removed
# Summary of the method: as §1
# Gal(b1-3)GlcNAc = conditions: glycan notation: IUPAC condensed, linker removed
# Summary of the method: as §1
# [11] = test system: Gal(b1-4)GalNAc(a1-3)[Fuc(a1-2)]Gal(b1-4)GlcNAc; conditions: glycan notation: IUPAC condensed, linker removed
# Summary of the method: as §1
# Gal(b1-4)Gal = conditions: glycan notation: IUPAC condensed, linker removed
# Summary of the method: as §1
# [12] = test system: Gal(b1-3)[Fuc(a1-4)]GlcNAc(b1-3)Gal(b1-4)[Fuc(a1-3)]GlcNAc; conditions: glycan notation: IUPAC condensed, linker removed
# Summary of the method: as §1
# [13] = test system: Gal(b1-3)GlcNAc(b1-3)GalNAc; conditions: glycan notation: IUPAC condensed, linker removed
# Summary of the method: as §1
# Gal(b1-3)GlcNAc6S = conditions: glycan notation: IUPAC condensed, linker removed
# Summary of the method: as §1
# [14] = test system: Gal(b1-4)GlcNAc(b1-2)Man(a1-3)Man(b1-4)GlcNAc(b1-4)GlcNAc; conditions: glycan notation: IUPAC condensed, linker removed
# Summary of the method: as §1
# [15] = test system: Gal(b1-3)[Fuc(a1-4)]GlcNAc(b1-2)Man; conditions: glycan notation: IUPAC condensed, linker removed; mutation: R125K
# Summary of the method: as §1
# [16] = test system: Gal(b1-4)GlcNAc(b1-2)Man(a1-3)[Gal(b1-4)GlcNAc(b1-2)Man(a1-6)]Man(b1-4)GlcNAc(b1-4)[Fuc(a1-6)]GlcNAc; conditions: glycan notation: IUPAC condensed, linker removed
# Summary of the method: as §1
# Chain of CHI3L1 (Homo sapiens), P36222 (P36222 whole entry): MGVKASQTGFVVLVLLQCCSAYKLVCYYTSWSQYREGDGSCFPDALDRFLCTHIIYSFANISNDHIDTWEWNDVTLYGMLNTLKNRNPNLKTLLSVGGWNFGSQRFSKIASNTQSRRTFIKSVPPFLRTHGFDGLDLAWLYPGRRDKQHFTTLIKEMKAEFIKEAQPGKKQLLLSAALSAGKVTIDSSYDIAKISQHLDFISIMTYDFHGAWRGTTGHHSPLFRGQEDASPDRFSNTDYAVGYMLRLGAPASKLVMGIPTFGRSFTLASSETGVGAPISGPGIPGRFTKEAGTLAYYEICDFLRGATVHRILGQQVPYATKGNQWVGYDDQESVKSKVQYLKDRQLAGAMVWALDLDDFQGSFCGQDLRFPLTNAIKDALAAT
# Chain of Regenerating Gene IV (Homo sapiens), Q9BYZ8 (Q9BYZ8 whole entry, looked up): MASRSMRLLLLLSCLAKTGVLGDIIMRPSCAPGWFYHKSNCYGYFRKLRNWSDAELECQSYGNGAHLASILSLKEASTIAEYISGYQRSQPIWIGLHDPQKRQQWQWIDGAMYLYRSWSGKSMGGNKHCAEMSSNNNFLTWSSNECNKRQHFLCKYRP
# Chain of PILRb (Mus musculus), Q2YSF2 (Q2YSF2 entry or part of it): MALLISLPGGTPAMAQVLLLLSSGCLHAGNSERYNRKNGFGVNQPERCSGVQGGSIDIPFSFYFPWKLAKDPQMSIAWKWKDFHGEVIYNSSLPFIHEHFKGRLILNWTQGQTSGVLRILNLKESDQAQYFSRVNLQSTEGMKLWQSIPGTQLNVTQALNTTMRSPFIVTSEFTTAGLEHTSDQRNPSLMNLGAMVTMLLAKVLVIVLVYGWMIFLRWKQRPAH
# Chain of Avaren (Actinomycete K97) (chain, as listed by the source): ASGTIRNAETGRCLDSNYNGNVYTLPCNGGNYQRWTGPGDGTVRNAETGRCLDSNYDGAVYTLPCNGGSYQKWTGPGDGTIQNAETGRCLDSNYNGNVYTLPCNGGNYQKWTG
# Chain of 6RG (Lolium perenne) (chain, as listed by the source): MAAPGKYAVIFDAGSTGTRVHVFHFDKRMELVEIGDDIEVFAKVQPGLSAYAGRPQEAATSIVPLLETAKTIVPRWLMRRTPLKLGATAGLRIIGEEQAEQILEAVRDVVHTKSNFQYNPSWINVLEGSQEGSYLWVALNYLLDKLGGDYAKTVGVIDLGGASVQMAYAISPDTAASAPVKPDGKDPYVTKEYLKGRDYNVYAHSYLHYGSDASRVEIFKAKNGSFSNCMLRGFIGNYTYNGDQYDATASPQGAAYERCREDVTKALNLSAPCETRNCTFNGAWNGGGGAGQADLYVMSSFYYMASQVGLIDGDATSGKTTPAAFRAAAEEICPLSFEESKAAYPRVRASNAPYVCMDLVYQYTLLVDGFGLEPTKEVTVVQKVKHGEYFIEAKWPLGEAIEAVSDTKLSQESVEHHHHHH
# Chain of Aggrecan (Rattus norvegicus), NP_071526 (chain, as listed by the source): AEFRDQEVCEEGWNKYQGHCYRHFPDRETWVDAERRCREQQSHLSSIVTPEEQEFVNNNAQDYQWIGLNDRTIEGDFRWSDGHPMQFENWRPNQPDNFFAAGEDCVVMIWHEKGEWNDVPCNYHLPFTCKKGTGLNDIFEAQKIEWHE
# Chain of Neurocan (Homo sapiens), O14594 (O14594 other isoform, or with tags, fused parts or gaps): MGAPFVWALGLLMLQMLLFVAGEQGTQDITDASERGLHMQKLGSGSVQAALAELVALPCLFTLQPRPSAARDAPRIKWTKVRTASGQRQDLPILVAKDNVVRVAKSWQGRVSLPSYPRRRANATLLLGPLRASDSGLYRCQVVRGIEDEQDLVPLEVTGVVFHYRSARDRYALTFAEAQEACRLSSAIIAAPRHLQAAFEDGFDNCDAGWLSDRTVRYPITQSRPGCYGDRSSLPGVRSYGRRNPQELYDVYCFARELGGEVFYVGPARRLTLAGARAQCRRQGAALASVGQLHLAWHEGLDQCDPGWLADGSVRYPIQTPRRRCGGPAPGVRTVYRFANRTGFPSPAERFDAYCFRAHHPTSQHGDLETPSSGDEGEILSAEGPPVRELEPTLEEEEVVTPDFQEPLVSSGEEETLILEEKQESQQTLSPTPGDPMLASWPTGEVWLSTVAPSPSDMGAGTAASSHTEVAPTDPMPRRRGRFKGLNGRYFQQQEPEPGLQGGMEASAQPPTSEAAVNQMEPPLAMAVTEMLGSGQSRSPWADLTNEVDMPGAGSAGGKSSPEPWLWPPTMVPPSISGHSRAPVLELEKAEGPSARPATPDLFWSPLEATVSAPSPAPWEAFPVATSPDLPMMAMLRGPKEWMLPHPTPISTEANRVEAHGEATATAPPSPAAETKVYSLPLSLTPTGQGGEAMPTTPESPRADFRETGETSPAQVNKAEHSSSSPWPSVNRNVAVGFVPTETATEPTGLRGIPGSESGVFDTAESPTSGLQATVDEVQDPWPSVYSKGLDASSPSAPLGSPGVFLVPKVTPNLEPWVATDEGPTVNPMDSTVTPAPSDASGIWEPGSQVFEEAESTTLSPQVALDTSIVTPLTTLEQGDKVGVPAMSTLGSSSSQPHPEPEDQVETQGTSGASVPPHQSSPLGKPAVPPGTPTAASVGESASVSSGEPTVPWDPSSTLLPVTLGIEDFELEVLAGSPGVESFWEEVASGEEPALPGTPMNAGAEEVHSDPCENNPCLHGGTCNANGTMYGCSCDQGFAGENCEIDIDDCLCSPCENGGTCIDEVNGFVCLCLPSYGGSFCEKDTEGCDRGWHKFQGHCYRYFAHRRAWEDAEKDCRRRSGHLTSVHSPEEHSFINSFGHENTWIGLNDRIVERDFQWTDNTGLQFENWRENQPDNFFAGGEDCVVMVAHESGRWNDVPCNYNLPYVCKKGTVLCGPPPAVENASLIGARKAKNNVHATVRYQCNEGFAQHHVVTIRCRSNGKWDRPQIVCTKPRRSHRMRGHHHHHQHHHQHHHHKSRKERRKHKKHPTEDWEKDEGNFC
# Chain of C3b (Homo sapiens), P01024 (P01024 23-667): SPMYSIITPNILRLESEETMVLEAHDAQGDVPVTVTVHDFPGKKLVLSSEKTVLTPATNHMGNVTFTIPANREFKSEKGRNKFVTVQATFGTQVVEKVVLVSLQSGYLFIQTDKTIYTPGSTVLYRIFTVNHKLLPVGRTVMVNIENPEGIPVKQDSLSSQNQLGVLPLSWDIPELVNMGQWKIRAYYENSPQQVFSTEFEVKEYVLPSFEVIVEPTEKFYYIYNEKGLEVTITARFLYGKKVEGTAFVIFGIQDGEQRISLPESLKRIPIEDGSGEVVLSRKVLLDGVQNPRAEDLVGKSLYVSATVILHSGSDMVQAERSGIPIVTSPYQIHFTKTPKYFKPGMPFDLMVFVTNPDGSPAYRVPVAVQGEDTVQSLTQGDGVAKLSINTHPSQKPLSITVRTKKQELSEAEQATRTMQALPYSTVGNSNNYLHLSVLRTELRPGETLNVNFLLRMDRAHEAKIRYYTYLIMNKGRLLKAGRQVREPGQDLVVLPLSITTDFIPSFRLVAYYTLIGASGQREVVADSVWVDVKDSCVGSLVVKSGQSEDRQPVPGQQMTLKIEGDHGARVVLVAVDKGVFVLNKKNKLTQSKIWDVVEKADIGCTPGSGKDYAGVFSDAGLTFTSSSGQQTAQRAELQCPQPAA
# Chain of PILRa (Mus musculus), Q2YSF3 (Q2YSF3 entry or part of it): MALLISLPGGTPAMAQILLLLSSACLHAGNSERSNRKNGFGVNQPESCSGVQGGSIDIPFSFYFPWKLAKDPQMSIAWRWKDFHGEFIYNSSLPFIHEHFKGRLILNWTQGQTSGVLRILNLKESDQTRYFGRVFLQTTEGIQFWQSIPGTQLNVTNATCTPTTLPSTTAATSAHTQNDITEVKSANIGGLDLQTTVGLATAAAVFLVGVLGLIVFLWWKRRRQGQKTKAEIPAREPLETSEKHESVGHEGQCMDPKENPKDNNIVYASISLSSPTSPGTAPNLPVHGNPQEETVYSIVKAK
# Chain of 6RG (Lolium perenne), B9U140 (B9U140 entry or part of it): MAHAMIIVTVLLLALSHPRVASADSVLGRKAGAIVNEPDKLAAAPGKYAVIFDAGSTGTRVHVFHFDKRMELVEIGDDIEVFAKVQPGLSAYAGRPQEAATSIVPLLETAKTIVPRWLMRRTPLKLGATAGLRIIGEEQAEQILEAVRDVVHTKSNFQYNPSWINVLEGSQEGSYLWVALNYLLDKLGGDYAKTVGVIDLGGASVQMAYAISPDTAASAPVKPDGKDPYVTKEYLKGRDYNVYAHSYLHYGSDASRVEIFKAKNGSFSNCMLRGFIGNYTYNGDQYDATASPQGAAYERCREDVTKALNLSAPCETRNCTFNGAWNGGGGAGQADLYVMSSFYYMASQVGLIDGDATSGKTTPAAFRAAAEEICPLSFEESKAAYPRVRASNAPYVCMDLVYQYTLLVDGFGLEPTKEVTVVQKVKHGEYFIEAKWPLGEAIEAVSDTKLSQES
# Chain of wLAT-1A (Homo sapiens), Q01650 (Q01650 whole entry): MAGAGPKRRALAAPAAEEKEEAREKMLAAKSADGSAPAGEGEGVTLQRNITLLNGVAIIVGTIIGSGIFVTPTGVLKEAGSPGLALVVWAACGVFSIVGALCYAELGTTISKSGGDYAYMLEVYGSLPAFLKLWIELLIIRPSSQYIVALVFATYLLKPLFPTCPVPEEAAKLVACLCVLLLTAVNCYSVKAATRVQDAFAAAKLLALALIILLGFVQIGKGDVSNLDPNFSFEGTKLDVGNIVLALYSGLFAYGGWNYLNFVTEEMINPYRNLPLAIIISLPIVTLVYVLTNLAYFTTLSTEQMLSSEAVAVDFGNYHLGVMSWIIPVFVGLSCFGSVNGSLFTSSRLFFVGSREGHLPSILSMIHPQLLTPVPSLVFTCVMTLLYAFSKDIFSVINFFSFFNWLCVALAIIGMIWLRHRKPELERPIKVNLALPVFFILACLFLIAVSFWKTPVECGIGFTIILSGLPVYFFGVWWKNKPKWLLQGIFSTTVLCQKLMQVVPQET
substance,measurement,setting,value
"PILRa (Mus musculus), Q2YSF3",glycan array binding signal (z-score),[1],0.063
"HARE (Homo sapiens), Q8WWQ8",glycan array binding signal (z-score),[2],-0.451
same,glycan array binding signal (z-score),[3],1.92
6RG (Lolium perenne),glycan array binding signal (z-score),[4],6.36
same,glycan array binding signal (z-score),[2],-0.16
same,glycan array binding signal (z-score),[5],4.25
Avaren (Actinomycete K97),glycan array binding signal (z-score),[4],0.952
same,glycan array binding signal (z-score),[6],1.53
same,glycan array binding signal (z-score),[7],-0.121
"Regenerating Gene IV (Homo sapiens), Q9BYZ8",glycan array binding signal (z-score),[8],-0.411
same,glycan array binding signal (z-score),[9],-0.208
same,glycan array binding signal (z-score),Gal(b1-4)Glc6S,2.4
"C3b (Homo sapiens), P01024",glycan array binding signal (z-score),[8],0.483
same,glycan array binding signal (z-score),[10],0.283
"PILRb (Mus musculus), Q2YSF2",glycan array binding signal (z-score),Gal(b1-3)GlcNAc,-0.113
same,glycan array binding signal (z-score),[11],-0.547
same,glycan array binding signal (z-score),Gal(b1-4)Gal,0.167
same,glycan array binding signal (z-score),Gal(b1-4)Glc6S,1.22
MpAFP RI GFP (Marinomonas primoryensis),glycan array binding signal (z-score),[6],2.74
same,glycan array binding signal (z-score),[12],-0.369
same,glycan array binding signal (z-score),[2],-0.258
same,glycan array binding signal (z-score),Gal(b1-4)Gal,-0.4
"CHI3L1 (Homo sapiens), P36222",glycan array binding signal (z-score),[13],-0.129
same,glycan array binding signal (z-score),Gal(b1-3)GlcNAc6S,0.72
same,glycan array binding signal (z-score),[14],-0.118
"Neurocan (Homo sapiens), O14594",glycan array binding signal (z-score),[8],2.48
same,glycan array binding signal (z-score),[14],0.015
"Aggrecan (Rattus norvegicus), NP_071526",glycan array binding signal (z-score),[4],0.002
same,glycan array binding signal (z-score),[8],0.137
same,glycan array binding signal (z-score),[10],4.94
same,glycan array binding signal (z-score),[5],-0.144
"SRLC (Mus musculus), Q8VIF6",glycan array binding signal (z-score),[12],4.49
"6RG (Lolium perenne), B9U140",glycan array binding signal (z-score),[5],-0.249
"wLAT-1A (Homo sapiens), Q01650",glycan array binding signal (z-score),[11],-0.62
"Siglec-8 (Homo sapiens), Q9NYZ4",glycan array binding signal (z-score),[15],0.797
same,glycan array binding signal (z-score),[10]; mutation: R125K,-0.408
same,glycan array binding signal (z-score),[14],-0.306
same,glycan array binding signal (z-score),[16],-0.08
same,glycan array binding signal (z-score),[7]; mutation: R125K,-0.535
